These results are taken from PubChem BioAssay (NCI).

Holding throughout (assay): NCI-60 one-dose screen, 48 h (100 = growth as untreated, 0 = no growth, -100 = all killed)
The subject of one test is HCT-15 colon. The note with it: 10 µM.
The test system of a further test is HT29 colon. The note with it: 10 µM.
For another test, the system named is SNB-75 CNS. The note with it: 10 µM.
In a further test the test system is U251 CNS. The note with it: 10 µM.
The next test has as its system SK-MEL-5 melanoma. The note with it: 10 µM.
A further test concerns UACC-62 melanoma.
The next test relates to LOX IMVI melanoma. The note with it: 10 µM.
In another test the test system is SK-MEL-28 melanoma. The note with it: 10 µM.
The test system of a further test is EKVX NSCLC. The following applies: 10 µM.
Another test has as its system SN12C renal. The following applies: 10 µM.
The next test deals with UO-31 renal. The following applies: 10 µM.
Another test has as its system TK-10 renal.
The subject of the next test is ACHN renal. The note with it: 10 µM.
Another test deals with CAKI-1 renal. The note with it: 10 µM.
The next test deals with A498 renal. The note with it: 10 µM.
The subject of the next test is CCRF-CEM leukemia. The following applies: 10 µM.
The next test relates to MOLT-4 leukemia. The following applies: 10 µM.
For another test, the system named is SNB-19 CNS. The note with it: 10 µM.
Another test deals with PC-3 prostate. The following applies: 10 µM.
The next test concerns SK-MEL-2 melanoma. The note with it: 10 µM.

Structures are written as SMILES. Where “and” joins values, the source holds several entries; their conditions need not be identical. Equal values may be shown once. The panel holds about 83,000 compounds, 20% with a hit somewhere; the sample as a whole holds those more often.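 For each line, cells grew in 96-well plates with the test compound present at a single concentration for 48 hours.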 Calls of active or inactive are those of the source. How the source made its calls: active means growth percent below 10; inactive means the rest.

On to `Cc1ccncc1C(N)=O`, for which the growth in the test on HCT-15 colon was 96.6% (inactive); with HT29 colon, 105% (inactive); with SNB-75 CNS, 80.9% (inactive); with U251 CNS it was 98.3% (inactive); with SK-MEL-5 melanoma it was 100% (inactive); in the test on UACC-62 melanoma (10 µM unless noted), 95.8% (inactive). Moreover, the growth was 93.2% (inactive) with LOX IMVI melanoma; 114% (inactive) in the test with SK-MEL-28 melanoma; 106% (inactive) in the test with EKVX NSCLC; 101% (inactive) with SN12C renal; 97% (inactive) with UO-31 renal; 112% (inactive) with TK-10 renal (10 µM unless noted). The growth in the test on ACHN renal was 95.3% (inactive); in the test on CAKI-1 renal it was 64.4% (inactive); in the test on A498 renal it was 82.7% (inactive); in the test on CCRF-CEM leukemia, 83.1% (inactive); in the test on MOLT-4 leukemia it was 95.2% (inactive).
Consider `C=C1CC/C=C(\C)C(=O)C[C@@H]2[C@@H]1CC2(C)C`, for which the growth was 99% (inactive) in the test with HCT-15 colon; 112% (inactive) with HT29 colon; 95.7% (inactive) in the test with SNB-19 CNS; 100% (inactive) in the test with U251 CNS; 92.6% (inactive) in the test on PC-3 prostate; 106% (inactive) with SK-MEL-5 melanoma. The growth was 101% (inactive) in the test on UACC-62 melanoma (10 µM); -99.1% (active) with UACC-62 melanoma (100 µM); 89.7% (inactive) in the test on LOX IMVI melanoma; 104% (inactive) in the test on SK-MEL-28 melanoma; 102% (inactive) with SK-MEL-2 melanoma; 104% (inactive) in the test on EKVX NSCLC. Further, the growth in the test with SN12C renal is 114% (inactive); with UO-31 renal, 88.3% (inactive); with TK-10 renal (10 µM) it was 123% (inactive); with TK-10 renal (100 µM), -73.6% (active); in the test on ACHN renal, 102% (inactive); in the test on A498 renal, 85% (inactive). Besides, the growth was 69.3% (inactive) in the test on CCRF-CEM leukemia and 93.5% (inactive) in the test with MOLT-4 leukemia.
With `CCOC(=O)C(=O)C=P(c1ccccc1)(c1ccccc1)c1ccccc1`, the growth in the test with HCT-15 colon was 102% (inactive); with HT29 colon, 106% (inactive); in the test with SNB-19 CNS, 109% (inactive); with U251 CNS it was 107% (inactive); in the test on PC-3 prostate it was 96.4% (inactive); with SK-MEL-5 melanoma it was 102% (inactive). For the same compound, the growth in the test with UACC-62 melanoma (10 µM unless noted) is 107% (inactive); in the test with LOX IMVI melanoma it was 92.8% (inactive); in the test on SK-MEL-28 melanoma it was 110% (inactive); with SK-MEL-2 melanoma, 99.6% (inactive); with EKVX NSCLC, 105% (inactive); in the test on SN12C renal, 103% (inactive). Further, the growth with UO-31 renal is 90.2% (inactive); in the test on TK-10 renal (10 µM unless noted) it was 99% (inactive); in the test on ACHN renal, 108% (inactive); in the test with CAKI-1 renal, 101% (inactive); with A498 renal, 105% (inactive); in the test with CCRF-CEM leukemia, 99.9% (inactive). Besides, the growth with MOLT-4 leukemia was 101% (inactive).
Regarding `COc1cc2c3cc1Oc1c(OC)c(OC)cc4c1C(Cc1ccc(O)c(c1)Oc1ccc(cc1)CC3N(C)CC2)N(C)CC4` (centres undefined), the growth in the test on HCT-15 colon is 6.32% (active); in the test with HT29 colon, -21.8% (active); with SNB-19 CNS, 27.2% (inactive); with U251 CNS, -95.9% (active); with PC-3 prostate it was 1.26% (active); in the test on SK-MEL-5 melanoma, -98.2% (active). The growth with UACC-62 melanoma (10 µM) is 27.6% (inactive); in the test on UACC-62 melanoma (100 µM) it was 98.2% (inactive) and -80.6% (active); in the test with LOX IMVI melanoma, -90.5% (active); with SK-MEL-28 melanoma, -80.8% (active); in the test with SK-MEL-2 melanoma, -16% (active); with SN12C renal it was 16.9% (inactive). Besides, the growth in the test on UO-31 renal is 2.84% (active); with TK-10 renal (10 µM), 4.81% (active); with TK-10 renal (100 µM), 96% (inactive) and -100% (active); with ACHN renal, 18.9% (inactive); in the test with A498 renal it was 21.4% (inactive); in the test with CCRF-CEM leukemia, 2.18% (active). Besides, the growth in the test on MOLT-4 leukemia is -3.59% (active).
With `O=c1[nH][nH]c(=O)c2cc([N+](=O)[O-])ccc12`, the growth is 121% (inactive) in the test on HCT-15 colon; 103% (inactive) with HT29 colon; 108% (inactive) in the test with SNB-19 CNS; 101% (inactive) with U251 CNS; 104% (inactive) in the test with PC-3 prostate; 101% (inactive) with SK-MEL-5 melanoma. For the same compound, the growth is 112% (inactive) in the test on UACC-62 melanoma (10 µM unless noted); 94.8% (inactive) in the test with LOX IMVI melanoma; 115% (inactive) with SK-MEL-28 melanoma; 103% (inactive) in the test on SK-MEL-2 melanoma; 106% (inactive) with EKVX NSCLC; 108% (inactive) with SN12C renal. Further, the growth in the test on UO-31 renal is 85.7% (inactive); in the test with TK-10 renal (10 µM unless noted), 104% (inactive); in the test with ACHN renal, 107% (inactive); in the test with CAKI-1 renal, 96.8% (inactive); in the test on A498 renal, 117% (inactive); in the test with CCRF-CEM leukemia, 100% (inactive). For the same compound, in the test with MOLT-4 leukemia, the growth was 100% (inactive).
In the case of `Nc1nc(N)c2cc(S(=O)(=O)c3cccc(C(F)(F)F)c3)ccc2n1`, the growth in the test on HCT-15 colon is 33.2% (inactive); with HT29 colon, 22.9% (inactive); in the test on SNB-19 CNS it was 43.6% (inactive); in the test on U251 CNS it was 32.2% (inactive); in the test on PC-3 prostate, 39.6% (inactive); with SK-MEL-5 melanoma it was 28.3% (inactive). Besides, the growth was 32.5% (inactive) in the test with UACC-62 melanoma (10 µM unless noted); 28.6% (inactive) in the test with LOX IMVI melanoma; 69.9% (inactive) with SK-MEL-28 melanoma; 89.8% (inactive) with SK-MEL-2 melanoma; 44% (inactive) in the test on EKVX NSCLC; 33.7% (inactive) with SN12C renal. In addition, the growth is 56% (inactive) in the test on UO-31 renal; 72.6% (inactive) in the test on TK-10 renal (10 µM unless noted); 38.4% (inactive) with ACHN renal; 65.1% (inactive) in the test with CAKI-1 renal; 78.4% (inactive) with A498 renal; 45.8% (inactive) in the test on CCRF-CEM leukemia. In addition, the growth in the test with MOLT-4 leukemia is 37.3% (inactive).
Turning to `CC(=O)c1sc2c(c1OC(=O)c1ccc(Cl)cc1Cl)c(=O)n(-c1ccccc1)c(=S)n2-c1ccccc1`, the growth in the test on HCT-15 colon was 3.9% (active); with HT29 colon it was -23.9% (active); in the test with SNB-19 CNS it was 16.3% (inactive); in the test with U251 CNS, 1.6% (active); in the test with PC-3 prostate it was -29.7% (active); with SK-MEL-5 melanoma it was 42.7% (inactive). Besides, the growth was 29.4% (inactive) in the test on UACC-62 melanoma (10 µM); -11.6% (active) and -45.7% (active) in the test on UACC-62 melanoma (100 µM); -18.9% (active) with LOX IMVI melanoma; -43.9% (active) with SK-MEL-2 melanoma; 51.4% (inactive) with EKVX NSCLC; 13.4% (inactive) in the test with SN12C renal. The growth was -9.03% (active) in the test on TK-10 renal (10 µM); 2.01% (active) and -66.5% (active) in the test with TK-10 renal (100 µM); -18.2% (active) with ACHN renal; 13.5% (inactive) with CAKI-1 renal; -41.9% (active) in the test on A498 renal; -24.2% (active) with CCRF-CEM leukemia. For the same compound, the growth with MOLT-4 leukemia is -11.4% (active).
As for `O=c1[nH]cc(Cl)cc1O`, the growth was 64.4% (inactive) in the test with HCT-15 colon; 97.3% (inactive) in the test with HT29 colon; 105% (inactive) in the test on SNB-19 CNS; 88.6% (inactive) in the test with U251 CNS; 82.2% (inactive) in the test with PC-3 prostate; 86.6% (inactive) in the test on SK-MEL-5 melanoma. Moreover, the growth in the test with UACC-62 melanoma (10 µM unless noted) is 40.5% (inactive); in the test on LOX IMVI melanoma, 65.5% (inactive); in the test on SK-MEL-28 melanoma, 105% (inactive); with SK-MEL-2 melanoma, 89% (inactive); with EKVX NSCLC, 82.2% (inactive); in the test with SN12C renal it was 95% (inactive). In addition, the growth with UO-31 renal was 62.4% (inactive); with TK-10 renal (10 µM unless noted), 89.4% (inactive); in the test with ACHN renal it was 62.2% (inactive); in the test with CAKI-1 renal, 85.9% (inactive); in the test with CCRF-CEM leukemia, 49% (inactive); in the test with MOLT-4 leukemia, 92.1% (inactive).
Turning to `N#CCc1ccc([N+](=O)[O-])cc1`, the growth in the test with HCT-15 colon was 105% (inactive); in the test on HT29 colon it was 104% (inactive); with SNB-19 CNS, 96.6% (inactive); in the test on U251 CNS, 98.5% (inactive); with PC-3 prostate, 95.8% (inactive); in the test with SK-MEL-5 melanoma, 101% (inactive). Further, the growth in the test on UACC-62 melanoma (10 µM unless noted) was 92.8% (inactive); in the test with LOX IMVI melanoma, 100% (inactive); in the test on SK-MEL-28 melanoma, 106% (inactive); in the test on SK-MEL-2 melanoma it was 107% (inactive); in the test on EKVX NSCLC it was 97.8% (inactive); in the test with SN12C renal it was 101% (inactive). Besides, the growth was 72.1% (inactive) in the test with UO-31 renal; 107% (inactive) in the test on TK-10 renal (10 µM unless noted); 103% (inactive) in the test with ACHN renal; 93% (inactive) in the test with CAKI-1 renal; 90.7% (inactive) with A498 renal; 100% (inactive) with CCRF-CEM leukemia. In addition, in the test with MOLT-4 leukemia, the growth was 74.2% (inactive).
